Screens from PubChem BioAssay.
A selection: hits, their analogues and other compounds. The true share with any hit is near 3.9%.
SKKanGAS inh: S. pyogenes SKKanGAS growth inhibitors in kanamycin, primary screen, streptokinase expression inhibitor project, SKKanGAS strain, BacTiter-Glo luminescence. 6 h. inhibition, % at 7.5 µM. actives 1.3% (n = 300,000). AID 1662, 2009;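 active = mean replicate score, as percent of positive control median, at least 50; inconclusive = mean below 50 but one replicate at or above 50; inactive = mean and every replicate below 50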;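 note: strain carries kanamycin resistance gene driven by streptokinase promoter and grows in 40 µg/ml kanamycin; loss of luminescence reflects streptokinase promoter inhibition or plain growth inhibition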
PHOSPHO1 block: PubChem AID 1565; inhibition, % at 13.3 µM; recombinant PHOSPHO1, absorbance phosphatase assay; Phosphoethanolamine/phosphocholine phosphatase (Homo sapiens), Q8TCT1; actives 1.1% (n = 290,000); in the data active = inhibition above about 60%
Target sequence (Q8TCT1 whole entry, looked up): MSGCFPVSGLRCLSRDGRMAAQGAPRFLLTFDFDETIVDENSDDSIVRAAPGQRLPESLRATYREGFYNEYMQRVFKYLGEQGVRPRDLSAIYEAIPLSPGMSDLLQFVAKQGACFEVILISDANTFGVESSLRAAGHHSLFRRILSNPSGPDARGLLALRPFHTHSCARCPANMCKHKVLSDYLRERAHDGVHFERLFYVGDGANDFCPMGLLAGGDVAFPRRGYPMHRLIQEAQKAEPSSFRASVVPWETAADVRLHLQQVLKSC
Rtt109 HAT inh: inhibitors of C. albicans Rtt109/Vps75 HAT, primary screen, biochemical, ThioGlo CoA-SH fluorescence, plate reader. Histone acetyltransferase RTT109 (Candida albicans (strain SC5314 / ATCC MYA-2876)), …. actives 0.16% (n = 330,000). inhibition, % at 34.9 µM. purified Rtt109/Vps75, 4 h;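 active = inhibition of at least 50% in every replicate; inconclusive = best replicate reaches 50% inhibition but some replicates fall short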
Target sequence (Q5AAJ8 whole entry, looked up): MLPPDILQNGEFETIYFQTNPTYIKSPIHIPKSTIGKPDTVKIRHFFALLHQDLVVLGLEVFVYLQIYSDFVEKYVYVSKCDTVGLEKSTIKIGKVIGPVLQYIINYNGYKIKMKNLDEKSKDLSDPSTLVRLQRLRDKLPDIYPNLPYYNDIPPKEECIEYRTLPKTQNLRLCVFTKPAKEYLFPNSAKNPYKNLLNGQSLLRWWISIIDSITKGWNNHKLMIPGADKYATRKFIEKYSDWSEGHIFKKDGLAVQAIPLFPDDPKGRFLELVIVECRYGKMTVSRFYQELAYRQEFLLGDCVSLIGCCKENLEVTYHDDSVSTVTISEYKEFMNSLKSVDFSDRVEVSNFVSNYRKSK
TPT1 inhibitor: Candida albicans TPT1 enzyme inhibitors, primary screen, biochemical, fluorescence polarization | tRNA 2'-phosphotransferase TPT1 (Candida albicans SC5314) | recombinant caTPT1, FP RNA substrate dephosphorylation | inhibition, % at 5 µM | actives 0.81% (n = 300,000);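 active = inhibition above the mean of all tested compounds plus 3 SD, set per screening campaign, cut at about 24% in these data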
Platelet DG rel: inhibitors of platelet dense granule secretion, primary screen, cell-based, MLPCN, human platelets | human platelet-rich plasma, SFLLRN dense granule ATP release, luminescence | inhibition, %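 (compounds screened at 7.5 µM in platelet-rich plasma)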 | actives 0.22% (n = 300,000);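 active = mean replicate score, as percent of positive control, at or above 50; inconclusive = mean below 50 but at least one replicate at or above 50; inactive = mean and every replicate below 50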
WT yeast gro inh: growth inhibition of WT strain, primary screen, mitochondrial fusion inhibitor project, WT and mutant strains, chemical genetic. mitochondrial fusion phenotypic screen. inhibition, % at 10 µM. actives 2.1% (n = 190,000). AID 1362, 2008; in the data active = inhibition above about 58%; tested in S. cerevisiae
Each line names hits and unclear results; the compound was inactive in the other large screens.

CCn1c(SCC(=O)Nc2nc(-c3ccc(C)cc3)cs2)nnc1-c1ccccc1O	SKKanGAS inh 55
CCCOc1ccc(C(=O)NNC(=S)NC(C)=O)cc1	SKKanGAS inh 93
COC(=O)C=C1CCC2C3CCC4=CC(=O)CCC4(C)C3C(=O)CC12C (stereo not drawn)	none (no result: SKKanGAS inh, PHOSPHO1 block, TPT1 inhibitor, Platelet DG rel, WT yeast gro inh)
CNS(=O)(=O)c1cccc(C(=O)NNC(=O)c2ccc(COc3ccccc3)cc2)c1	none (no result: WT yeast gro inh)
CCOC(=O)c1ccc(NC(=O)CCS(=O)(=O)Cc2ccccc2)cc1	PHOSPHO1 block 63 (no result: WT yeast gro inh)
c1csc(-c2nnsc2-c2nc3ccccc3[nH]2)c1	PHOSPHO1 block 96 (no result: Platelet DG rel)
Cc1ccccc1SCC(=O)N/N=C/c1ccc(F)cc1	none (no result: WT yeast gro inh)
O=C(CCNC(=O)c1ccccc1Cl)Nc1ccc(S(=O)(=O)Nc2nccs2)cc1	none (no result: SKKanGAS inh, PHOSPHO1 block, TPT1 inhibitor, Platelet DG rel, WT yeast gro inh)
Cc1cc(N2CCC(C)CC2)nc(-n2nc(C)cc2C)n1	SKKanGAS inh 95, WT yeast gro inh 67
COc1ccc(NS(=O)(=O)c2ccc3nc(COc4ccc5ccccc5c4)[nH]c3c2)cc1	none
CCCCC(=O)O[C@H]1CC[C@H]2[C@@H]3CCc4cc(O)ccc4[C@H]3CC[C@]12C	SKKanGAS inh 89, WT yeast gro inh 91
COc1ccccc1N1CCN(C(=O)c2c(C)cc(=O)oc2C)CC1	none
Cc1ccc2nc(SCc3nc4ccccc4c(=O)[nH]3)[nH]c2c1	none
CCc1ccc(C(=O)NNC(=O)C2CSC3(C)CCC(=O)N23)cc1 (stereo not drawn)	none (no result: PHOSPHO1 block, WT yeast gro inh)
CCN(Cc1ccncc1)C(=O)C1CCC(=O)N(Cc2ccc(Cl)cc2)C1 (stereo not drawn)	none (no result: WT yeast gro inh)
CCOC(=O)C1=C(C)N=c2s/c(=C\c3ccc(OCC(=O)O)cc3)c(=O)n2C1c1ccc(OC(C)C)cc1 (stereo not drawn)	Rtt109 HAT inh inconclusive
COc1ccc(OCC(=O)Nc2ccc(N3CCN(C(=O)c4ccccc4)CC3)c(Cl)c2)cc1	none (no result: WT yeast gro inh)
Cc1cc([N+](=O)[O-])c2ccccc2c1NS(=O)(=O)c1ccccc1	none (no result: SKKanGAS inh, PHOSPHO1 block, TPT1 inhibitor, Platelet DG rel, WT yeast gro inh)
Nc1c(S(=O)(=O)c2ccccc2)c2nc3ccccc3nc2n1/N=C/c1cccc(O)c1	SKKanGAS inh 56.4
COc1cc2c(C#N)c(N3CCN(C)CC3)nc(N)c2c(N)n1	none
CS(=O)(=O)N1CCN(c2ccccc2NC(=O)Nc2cccc(Cl)c2)CC1	none (no result: PHOSPHO1 block, WT yeast gro inh)
CCn1c(=O)c(C(=O)NNC(=O)c2cccc(Cl)c2)c(O)c2ccccc21	SKKanGAS inh 102.6 (no result: WT yeast gro inh)
O=C(COC(=O)Cc1cccc(C(F)(F)F)c1)NC1CCS(=O)(=O)C1 (stereo not drawn)	none (no result: PHOSPHO1 block, WT yeast gro inh)
Cn1c(-c2ccc(-c3ccccc3)cc2)c[nH]c1=S	PHOSPHO1 block 95
COc1cccc(/C=C2\Oc3cc(OCC(=O)N4CCC[C@H]4C(=O)O)ccc3C2=O)c1	none (no result: WT yeast gro inh)
CCc1ccccc1OCC(=O)N1CCN(c2ncccn2)CC1	none (no result: SKKanGAS inh, PHOSPHO1 block, TPT1 inhibitor, Platelet DG rel, WT yeast gro inh)
COC(=O)c1ccn(C(=O)c2ccc(Cl)cc2)n1	WT yeast gro inh 92.6
O=C1c2ccccc2C(=O)c2[nH]cnc21	none (no result: TPT1 inhibitor, WT yeast gro inh)
COc1ccc(NC(C)C(=O)N/N=C/c2c(O)ccc3ccccc23)cc1 (stereo not drawn)	SKKanGAS inh 97 (no result: TPT1 inhibitor, WT yeast gro inh)
COc1ccc(Cc2nc3ccc(S(=O)(=O)N4CCOCC4)cc3[nH]2)cc1	WT yeast gro inh 79
C/C(=N/NS(=O)(=O)c1ccc(Br)cc1)c1ccc(NC(=O)c2ccc(C)o2)cc1	PHOSPHO1 block 74.3
COCCCNC(=S)NC1CC2CCCC(C1)N2Cc1ccco1 (stereo not drawn)	WT yeast gro inh 99
CCOC(=O)c1c(C)[nH]c(C(C)=NNC(=O)Cn2nc(C)cc2C)c1C	none (no result: SKKanGAS inh, PHOSPHO1 block, TPT1 inhibitor, Platelet DG rel, WT yeast gro inh)
COc1ccc(-c2cc(-c3cc(OC)ccc3O)[nH]n2)cc1	none
COc1cc(Br)cc(/C=N/NC(=O)Cc2ccc(C(F)(F)F)cc2[N+](=O)[O-])c1O	SKKanGAS inh 97.8
Cc1ccc(-n2nc(C)c(C3C(C#N)=C(N)OC4=C3C(=O)CCC4)c2Cl)cc1 (stereo not drawn)	none (no result: SKKanGAS inh, Rtt109 HAT inh, TPT1 inhibitor, Platelet DG rel, WT yeast gro inh)
CC(C)(C)C(=O)NC(=S)NNC(=O)c1ccc(Cl)cc1Cl	SKKanGAS inh 73
CCOC(=O)N1C(=O)C2(CCCCC2)N(c2ccccc2Cl)C1=S	WT yeast gro inh 77
CC(NC(=O)c1ccc(Cl)cc1)c1nnc(SCC(=O)NC2=NCCS2)n1C (stereo not drawn)	none (no result: WT yeast gro inh)
CCOC(=O)c1cc(S(=O)(=O)Nc2ccc(F)cc2F)cn1C	none (no result: WT yeast gro inh)
CCN(c1ccc(OC)cc1)S(=O)(=O)c1nnc(NC(=O)COc2ccc(C)cc2)s1	Rtt109 HAT inh 56.6 (no result: WT yeast gro inh)
Cc1ccc(Cl)c(NC(=O)COC(=O)c2cc[n+]([O-])cc2)c1Cl	none (no result: SKKanGAS inh, PHOSPHO1 block, TPT1 inhibitor, Platelet DG rel, WT yeast gro inh)
C[C@]12CC[C@@H]3c4ccc(O)cc4CC[C@H]3[C@@H]1CC[C@@H]2OC(=O)CCC1CCCC1	SKKanGAS inh 111 (no result: PHOSPHO1 block, WT yeast gro inh)
O=C(NCCCN1CCCC1=O)C(=O)NCC1OCCCN1S(=O)(=O)c1cc(F)ccc1F (stereo not drawn)	none (no result: WT yeast gro inh)
O=c1cc(/C=C/c2ccccc2)oc2c1ccc1ccccc12	WT yeast gro inh 81
CCC(C)N1CCC2(CC1)N=c1c(c3c4c5c(C)c(O)c3c(O)c1=NC(=O)C(C)=CC=C[C@H](C)[C@H](O)[C@@H](C)[C@@H](O)[C@@H](C)[C@H](OC(C)=O)[C@H](C)[C@@H](OC)C=CO[C@@](C)(O5)C4=O)N2 (stereo partly drawn)	none (no result: SKKanGAS inh, PHOSPHO1 block, Platelet DG rel, WT yeast gro inh)
O=C1NC(=S)CN1c1ccccc1	Rtt109 HAT inh 141 (no result: WT yeast gro inh)
CC1CN(c2cc(-c3ccccc3)c3ccccc3n2)CC(C)O1 (stereo not drawn)	WT yeast gro inh 76.3
COC(=O)c1ccc(NC(=O)CS(=O)(=O)Cc2ccccc2)cc1	none
Cc1c(C)n(Cc2ccccc2)c2ncnc(Cl)c12	none (no result: WT yeast gro inh)
CCOC(=O)c1c(NC(NC(C)=O)C(Cl)(Cl)Cl)sc2c1CCCC2 (stereo not drawn)	WT yeast gro inh 67.5
CC1CC(C)CN(C(=O)C2CCN(S(=O)(=O)c3c(Cl)cccc3Cl)CC2)C1 (stereo not drawn)	none (no result: WT yeast gro inh)
O=C1c2ccccc2C(=O)N1CCCCN(C(=O)c1cc([N+](=O)[O-])ccc1Cl)c1ccc(Cl)cc1	WT yeast gro inh 66
CCCN1C(=O)/C(=C\C=C2/C=CN(CC)c3ccccc32)SC1=S	WT yeast gro inh 59.2
CCOC(=O)N1CCC(NC(=O)c2sc3nc4n(c(=O)c3c2C)CCCC4)CC1	none
COc1cc(/C=C2\SC(=O)N(Cc3ccc(F)cc3)C2=O)cc([N+](=O)[O-])c1O	WT yeast gro inh 62 (no result: TPT1 inhibitor)
O=C(/C=C/c1cccc(Cl)c1)Nc1ncccn1	none
CC(=O)Nc1ccc(S(=O)(=O)NCCC(=O)Nc2cc(C)ccn2)cc1	none (no result: PHOSPHO1 block, WT yeast gro inh)
COc1ccc(C2C(C(=O)c3ccccc3)=C(C)Nc3nc4ccccc4n32)cc1OC (stereo not drawn)	none
N=c1n(CCN2CCCCC2)c2ccccc2n1CC(O)c1ccc(Cl)c(Cl)c1 (stereo not drawn)	Rtt109 HAT inh 58
COc1ccc(NC(=O)NC2(C(=O)N3CCCCC3)CCCCC2)cc1	none (no result: WT yeast gro inh)
O=c1cc2c(nn1Cc1ccc(Cl)cc1Cl)-c1ccccc1CC2	SKKanGAS inh inconclusive, WT yeast gro inh 76
O=C(CSc1nnc(Cc2cccs2)n1CCc1ccccc1)N1CCCc2ccccc21	PHOSPHO1 block 66.4
